Among all 2,200 compounds or so, about 1,300 (59%) were called active. No rule for the calls is given here. So high a share suggests a set chosen from earlier hits. The list is a sample of the results. Results with a measured potency or affinity are listed apart.
Experiment: human monocytic cell viability reduction – S. typhimurium screen hits, cytotoxicity control for Salmonella PhoP regulon inhibitors, dose response (AID 2253)
Details: THP-1 viability, CellTiter-Glo luminescence, 72 h; series mostly up to 50 µM; viability: at the top concentration

| Structure (SMILES) | viability |
| --- | --- |
| O=S(=O)(c1ccc(NC(=S)Nc2ccc3c(c2)OCO3)cc1)N1CCOCC1 | 82.4% (inactive) |
| C/C(=N\NC(=O)c1ccccc1)c1ccc2c(c1)OCO2 | 83.2% (inactive) |
| COc1ccc(-c2cc(C(=O)Nc3ccc(S(=O)(=O)Nc4ncccn4)cc3)c3ccccc3n2)cc1 | 81.1% (inactive) |
| O=C(Nc1nccs1)c1cc(-c2ccco2)nc2ccccc12 | 98.7% (inactive) |
| N#CCCN(C(=O)CN1C(=O)NC2(CCCC2)C1=O)c1ccccc1F | 92.2% (inactive) |
| c1ccc(CSc2nnc(-c3ccncc3)o2)cc1 | 97.8% (inactive) |
| O=C(CSc1nnc(Cc2ccccc2)o1)NCCc1ccccc1 | 98.5% (inactive) |
| O=C(NCCc1ccccc1)c1ccc2nc(-c3ccco3)c(-c3ccco3)nc2c1 | 87.4% (inactive) |
| CCn1cc(C(=O)O)c(=O)c2cc(F)c(N3CCN(C(=S)NC(=O)c4cccc(F)c4)CC3)cc21 | 101% (inactive) |
| Cc1ccc(C(=O)c2ccccc2C(=O)O)c(O)c1 | 93.6% (inactive) |
| Cc1cc(C)cc(-n2c(C)cc(C=C(C#N)C#N)c2C)c1 | 108% (inactive) |
| CCN(c1ccc(OCC(=O)OCC(=O)Nc2ccc(F)c(F)c2F)cc1)S(=O)(=O)c1ccccc1 | 93.2% (inactive) |
| NC1CCN(c2nc3c(cc2F)c(=O)c(C(=O)O)cn3-c2ccc(F)cc2F)C1 (configuration not stated) | 96.4% (inactive) |
| CCOC(=O)C1=C(C)NC(=S)NC1c1ccc(OC(=O)c2ccco2)cc1 (configuration not stated) | 80.1% (inactive) |
| CCNC(=O)NC1(C(=O)Nc2ccc3c(c2)OCCO3)CCCCC1 | 102% (inactive) |
| O=C(Nc1nc2ccc(SC(F)F)cc2s1)c1ccc2c(c1)S(=O)(=O)c1ccccc1C2=O | 92% (inactive) |
| Cc1nn(C)c(C)c1S(=O)(=O)N1CCC(C(=O)NC2CCCCC2)CC1 | 87.9% (inactive) |
| Cc1cccc(N2CCN(CC(=O)Nc3nccs3)CC2)c1C | 94.7% [at 25 µM] (inactive) |
| O=c1cc(Cc2ccccc2)[nH]c(=S)[nH]1 | 89.9% (inactive) |
| CC1CCc2c(N3CCC(O)CC3)c(F)cc3c(=O)c(C(=O)O)cn1c23 (configuration not stated) | 81.6% (inactive) |
| CC1(C)CC(=O)C=C(Nc2ccc(Br)cn2)C1 | 91.2% (inactive) |
| Cc1nn(CCOc2ccccc2)c(=O)n1-c1ccc(F)cc1 | 101% (inactive) |
| CCCn1c(/N=C/c2ccc3c(c2)OCO3)nc2ccccc21 | 102% (inactive) |
| CCCn1c(NCCO)nc2ccccc21 | 96.2% (inactive) |
| CC(Cl)C(=O)NNc1cccc(Cl)n1 (configuration not stated) | 90.3% (inactive) |
| S=c1nc(C2CCCCC2)[nH][nH]1 | 96.5% (inactive) |

| Structure (SMILES) | viability |
| --- | --- |
| Cc1cc(C)n2c(SCC(=O)NCc3ccco3)nnc2n1 | 110% (inactive) |
| COc1ccc(C(=O)C(CO)Oc2ccccc2OC)cc1OC (configuration not stated) | 88.4% (inactive) |
| CCS(=O)(=O)Nc1cc(C(=O)OC)ccc1C(=O)OC | 94.7% (inactive) |
| CCCCOC(=O)CSc1nc2c(c(=O)[nH]c(=O)n2C)n1C/C=C(\C)Cl | 95% (inactive) |
| Cc1ccc(NC(=O)c2ccccc2)s1 | 95.6% (inactive) |
| Brc1cccc(CNCc2cccs2)c1 | 101% (inactive) |
| Cc1cc(C(=O)NCc2cccs2)cs1 | 88.3% (inactive) |
| CCN(CC)Cc1c[nH]c2c(C(=O)OC)cccc12 | 85.1% (inactive) |
| COCCn1c(-c2ccccc2F)n[nH]c1=S | 105% (inactive) |
| O=C(CCN1CCCCC1)NCC1OCCc2ccccc21 (configuration not stated) | 98.8% (inactive) |
| CN1CCCC(OC(=O)c2ccc3c(c2)OCCO3)C1 (configuration not stated) | 88.2% (inactive) |
| O=C(CCNS(=O)(=O)c1cccc2nsnc12)Nc1ccc2c(c1)OCCO2 | 96.2% (inactive) |
| S=c1[nH]nc(Cc2cccc3ccccc23)o1 | 104% (inactive) |
| c1coc(CNc2c3c(nc4ncnn24)CCCC3)c1 | 95.3% (inactive) |
| CCOc1ccc(/C=N/O)cc1 | 93% (inactive) |
| CCOc1ccc(CCNC(=O)c2cc3sc(Cl)cc3n2C)cc1OCC | 82.6% (inactive) |
| CCN1CCN(C(=O)c2ccc(COc3ccc(Cl)cc3)o2)CC1 | 90% (inactive) |
| Cc1nc(N)sc1Cc1ccc2c(c1)OCO2 | 81.2% (inactive) |
| CCSc1cc(N2CCCC2)nc(-c2cccc(C)c2)n1 | 92.8% (inactive) |
| O=C(CN1C(=O)c2ccccc2C1=O)N1CCN(c2ccccn2)CC1 | 93.9% (inactive) |
| CCN(Cc1ccccc1)C(=O)CN1C(=S)NC(C)(C)CC1C (configuration not stated) | 105% (inactive) |
| Cc1cccc(NC(=O)c2cc(N3C(=O)CCC3=O)ccc2Cl)n1 | 92.3% (inactive) |
| CN1CCN(S(=O)(=O)c2ccc(-c3ccccc3)cc2)CC1 | 89.2% (inactive) |
| CC1CCN(S(=O)(=O)c2cccc(C(=O)N(C)C3CCS(=O)(=O)C3)c2)CC1 (configuration not stated) | 92% (inactive) |
| COCCCNc1ccnc2c(Cl)cccc12 | 85.6% (inactive) |
| CC(C)c1ccc(NC(=O)Nc2cc3sccc3n2C)cc1 | 89.7% (inactive) |

| Structure (SMILES) | viability |
| --- | --- |
| COc1ccc(Cl)cc1C(=O)Nc1ccc(NC(=O)c2ccco2)cc1 | 93.1% (inactive) |
| CSc1cccc(NC(=O)c2ccco2)c1 | 91.9% (inactive) |
| CCC(C)C(NC(=O)OCc1ccccc1)C(=O)OCN1C(=O)c2ccccc2C1=O (configuration not stated) | 102% (inactive) |
| COc1ccc(C(=O)Nc2cc(C)ccc2NC(=O)COc2ccccc2)cc1 | 81.1% (inactive) |
| COC(=O)CCC(=O)Nc1ccc(OC)cc1 | 101% (inactive) |
| Cc1sc(NC(=O)c2ccco2)c(CN2CCN(c3ccc(F)cc3)CC2)c1C | 89.5% (inactive) |
| CCOC(=O)c1c(C)[nH]c(C)c1C(=O)CSc1ncccn1 | 81.8% (inactive) |
| COc1cc(OC)cc(C(=O)N[C@H](C(=O)OCC(=O)Nc2ccc(C(N)=O)cc2)C(C)C)c1 | 89.5% (inactive) |
| Cc1ccc(-c2nnc(SCC(=O)N3CCCc4ccccc43)n2N)cc1 | 82.7% (inactive) |
| COC(=O)c1sccc1NC(=O)C1C2C=CC(O2)C1C(=O)O (configuration not stated) | 90.1% (inactive) |
| CN(C)c1nc(N)nc(Cn2ccnc2)n1 | 92.4% (inactive) |
| O=C(Cc1cccs1)N(c1ccccc1)C1C=CS(=O)(=O)C1 (configuration not stated) | 89.7% (inactive) |
| CC1(C)CC(=O)C=C(Nc2ccccc2NC(=O)c2cnccn2)C1 | 101% (inactive) |
| CC(=O)N(Cc1ccc(Cl)cc1)c1cnccn1 | 96.4% (inactive) |
| CCn1cc(C(=O)NCCO)c(=O)c2cc(F)c(N3CCN(C)CC3)cc21 | 85.3% (inactive) |
| COc1ccc(N2C(=O)C3CCCN3C2c2cccc(C)c2)cc1Cl (configuration not stated) | 92.3% (inactive) |
| CSc1nnc2c3c4c(sc3nc(-n3nc(C)cc3C)n12)COC(C)(C)C4 | 91.8% (inactive) |
| Cc1ccc(C(=O)CSc2ncnc3sc4c(c23)CCCC4)cc1 | 95.6% (inactive) |
| O=C(Nn1c(O)c(C=C2N=c3ccccc3=N2)sc1=S)c1ccc(Cl)cc1 | 93% (inactive) |
| Cc1cc(=O)oc(C)c1C(=O)NCc1cccnc1 | 105% (inactive) |
| S=C(Nc1ccc(Cl)c(Cl)c1)N1CCOCC1 | 85.7% (inactive) |
| S=C(NCc1cccnc1)Nc1cccc(Cl)c1 | 97.7% (inactive) |
| Cc1ccc(NC(=S)NCc2cccnc2)cc1 | 91.9% (inactive) |
| Cc1ccc(C)c(C(=O)NCc2ccncc2)c1 | 84% (inactive) |
| COc1ccc(Br)cc1C(=O)NCc1cccnc1 | 94% (inactive) |

— PubChem BioAssay AID2253 (Southern Research Specialized Biocontainment Screening …, 2010)
